Assay results: PubChem BioAssay (NCATS)
Inconclusive results are not listed. The source made the active and inactive calls. Calls follow the shape of the dose curve; as a rule, active = well fitted cell-killing curve with a large enough effect; inconclusive = small, poorly fitted or top-dose-only effect, or effect the other way; inactive = flat fitted curve, though single readings scatter.

How the values were obtained:
Test in all cases: Primary qHTS to identify gynecologic anti-cancer compounds using libraries of approved drugs and bioactive compounds (AID 1345084); also: nearly all actives have a fitted effect of over 55% in size
[1] = test system: C33A; conditions: Gynecologic cancer cell panel viability, ATPlite luminescence, 48 h; series mostly up to 57.5 µM
Method in brief: (§1)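 Luminescence from the ATPlite ATP-monitoring reagent indicates viable cell number; lower signal means cytotoxicity. Cells received compound 16 h after seeding and were exposed for 48 h across five concentrations.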

[2] = test system: CASKI; conditions: Gynecologic cancer cell panel viability, ATPlite luminescence, 48 h; series mostly up to 57.5 µM
Method in brief: as §1

[3] = test system: Es-2; conditions: Gynecologic cancer cell panel viability, ATPlite luminescence, 48 h; series mostly up to 57.5 µM
Method in brief: as §1

[4] = test system: HeLa; conditions: Gynecologic cancer cell panel viability, ATPlite luminescence, 48 h; series mostly up to 57.5 µM
Method in brief: as §1

[5] = test system: Hek293T; conditions: Gynecologic cancer cell panel viability, ATPlite luminescence, 48 h, control line for the selectivity index; series mostly up to 57.5 µM
Method in brief: as §1

[6] = test system: JEG-3; conditions: Gynecologic cancer cell panel viability, ATPlite luminescence, 48 h; series mostly up to 57.5 µM
Method in brief: as §1

[7] = test system: OV90; conditions: Gynecologic cancer cell panel viability, ATPlite luminescence, 48 h; series mostly up to 57.5 µM
Method in brief: as §1

[8] = test system: PA-1; conditions: Gynecologic cancer cell panel viability, ATPlite luminescence, 48 h; series mostly up to 57.5 µM
Method in brief: as §1

[9] = test system: Tov-21-G; conditions: Gynecologic cancer cell panel viability, ATPlite luminescence, 48 h; series mostly up to 57.5 µM
Method in brief: as §1

[10] = test system: Tov112D; conditions: Gynecologic cancer cell panel viability, ATPlite luminescence, 48 h; series mostly up to 57.5 µM
Method in brief: as §1

[11] = test system: SKOV3; conditions: Gynecologic cancer cell panel viability, ATPlite luminescence, 48 h; series mostly up to 57.5 µM
Method in brief: as §1

[12] = test system: CAOV3; conditions: Gynecologic cancer cell panel viability, ATPlite luminescence, 48 h; series mostly up to 57.5 µM
Method in brief: as §1
% is scaled to controls: 0 for no effect and ±100 for the full control effect.

O=C(C[C@@H]1C(C(=O)O)=CO[C@@H](O[C@@H]2O[C@H](CO)[C@@H](O)[C@H](O)[C@H]2O)/C1=C\CO)OCCc1ccc(O)c(O)c1
inactive: Potency [1] | outcome [2] | Potency [3] | Potency [4] | Potency [5] | Potency [6] | Potency [7] | Potency [8] | Potency [9] | Potency [10]

CCC(C)/C=C(C)/C=C/C1=CC2=C(Cl)C(=O)C(C)(O)C(=O)C2(O)C(OC)O1 (configuration not stated)
inactive: Potency [1] | outcome [2] | Potency [4] | Potency [5] | Potency [6] | Potency [7] | Potency [8] | Potency [11] | Potency [9] | Potency [10]

COC(=O)[C@H](Cc1ccc([N+](=O)[O-])cc1)NC(=O)c1cccc2ccccc12
inactive: Potency [1] | outcome [2] | Potency [3] | Potency [4] | Potency [5] | Potency [6] | Potency [7] | Potency [8] | Potency [9] | Potency [10]

CC1(C)CC[C@]2(C(=O)O[C@@H]3O[C@H](CO[C@@H]4O[C@H](CO)[C@@H](O)[C@H](O)[C@H]4O)[C@@H](O)[C@H](O[C@@H]4O[C@H](CO)[C@@H](O)[C@H](O)[C@H]4O)[C@H]3O)[C@H](O)C[C@]3(C)C(=CCC4[C@@]5(C)CC[C@H](O[C@@H]6OC[C@@H](O)[C@H](O)[C@H]6O)[C@@](C)(C(=O)O)C5CC[C@]43C)[C@@H]2C1 (some centres not stated)
inactive: activity change, negative = cytotoxicity [1] -4.53% [at 11.6 µM] | activity change, negative = cytotoxicity [2] 0.848% [at 11.6 µM] | activity change, negative = cytotoxicity [3] 1.6% [at 11.6 µM] | activity change, negative = cytotoxicity [4] 2.79% [at 11.6 µM] | activity change, negative = cytotoxicity [5] 10.6% [at 11.6 µM] | activity change, negative = cytotoxicity [6] -3% [at 11.6 µM] | activity change, negative = cytotoxicity [7] 6.96% [at 11.6 µM] | activity change, negative = cytotoxicity [8] 0.131% [at 11.6 µM] | activity change, negative = cytotoxicity [9] 3.95% [at 11.6 µM] | activity change, negative = cytotoxicity [10] -6.08% [at 11.6 µM]

O=C(Nc1ccccc1)Nc1ccc(-c2ccc(C(=O)C3CCCC3C(=O)O)cc2)cc1 (configuration not stated)
inactive: Potency [1] | outcome [2] | Potency [3] | Potency [4] | Potency [5] | Potency [6] | Potency [7] | Potency [8] | Potency [9] | Potency [10]

C/C(=C\C(=O)C(C)C1CCC2C3=C(CCC21C)C1(C)CCC(=O)C(C)(C)C1(O)CC3)C(C)(C)O (configuration not stated)
inactive: Potency [1] | outcome [2] | Potency [3] | Potency [4] | Potency [5] | Potency [6] | Potency [7] | Potency [8] | Potency [9] | Potency [10]

CC1=C2CC(=O)C(C)CC/C=C(\C)CC2OC1=O (configuration not stated)
inactive: Potency [12] | outcome [2] | Potency [3] | Potency [4] | Potency [5] | Potency [6] | Potency [7] | Potency [8] | Potency [11] | Potency [9] | Potency [10]

CC1=CCC(O)C2(C)CCC3C(C)C(=O)OC3C12 (configuration not stated)
inactive: Potency [12] | outcome [2] | Potency [3] | Potency [4] | Potency [5] | Potency [6] | Potency [7] | Potency [8] | Potency [11] | Potency [9] | Potency [10]

O=C(/C=C/c1ccc(O)cc1)OC[C@H]1O[C@H](O[C@@]2(CO)O[C@@H](CO)[C@H](O)[C@H]2O)[C@H](O)[C@@H](O)[C@@H]1O
inactive: Potency [1] | outcome [2] | Potency [3] | Potency [4] | Potency [5] | Potency [6] | Potency [7] | Potency [8] | Potency [9] | Potency [10]

CC(=O)O[C@@H](C[C@@H]1C=C(C)C(=O)O1)[C@H](C)[C@H]1CCC2[C@@]3(C)CC[C@H](O[C@@H]4O[C@H](CO)[C@@H](O)[C@H](O)[C@H]4O[C@@H]4O[C@@H](C)[C@H](O)[C@@H](O)[C@H]4O)C(C)(C)C3CC[C@@]2(C)[C@@]12COC(=O)C2 (some centres not stated)
inactive: activity change, negative = cytotoxicity [1] 13.5% [at 11.6 µM] | activity change, negative = cytotoxicity [2] 4.88% [at 11.6 µM] | activity change, negative = cytotoxicity [3] 8.74% [at 11.6 µM] | activity change, negative = cytotoxicity [4] 5.41% [at 11.6 µM] | activity change, negative = cytotoxicity [5] 15.9% [at 11.6 µM] | activity change, negative = cytotoxicity [6] -9.52% [at 11.6 µM] | activity change, negative = cytotoxicity [7] 15.4% [at 11.6 µM] | activity change, negative = cytotoxicity [11] 14.4% [at 11.6 µM] | activity change, negative = cytotoxicity [9] 2.35% [at 11.6 µM] | activity change, negative = cytotoxicity [10] 13.8% [at 11.6 µM]
